# NALP3 yeast inh = inhibitors of NALP3 inflammasome in yeast. AID 2825. Yeast reconstituted NLRP3/ASC/caspase-1, beta-gal luminescence, 24 h. hit rate 0.39% among 330,000. inhibition, % at 10 µM;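 active = inhibition of 50% or more; inactive = inhibition below 50%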;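 note: plate controls were induced DMSO wells for no effect and uninduced yeast grown without galactose for full effect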
# tim23-1 inh = inhibits growth of tim23-1 mutant yeast; S. cerevisiae tim23-1 growth, BacTiter-Glo luminescence, 24 h; inhibition, % at 20 µM; hit rate 1.3% among 330,000;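 active = growth inhibition of the mutant yeast at or above 50%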;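 note: temperature-sensitive mutant grown at 25 °C; plate controls were DMSO-treated mutant yeast for no effect and medium wells lacking yeast for full effect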
# SKKanGAS inh = blocks kanamycin growth of S. pyogenes SKKanGAS strain; AID 1662; inhibition, % at 7.5 µM; hit rate 1.3% among 300,000; BacTiter-Glo, 6 h;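 active = mean replicate score, as percent of positive control median, at least 50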;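 note: strain carries kanamycin resistance gene driven by streptokinase promoter and grows in 40 µg/ml kanamycin; loss of luminescence reflects streptokinase promoter inhibition or plain growth inhibition; 0% = median of DMSO wells and 100% = positive control at its reference dose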
# TIM10 inh = growth inhibitors of TIM10 yeast strain; S. cerevisiae TIM10 strain growth, BacTiter-Glo luminescence, 24 h; inhibition, % at 10 µM; hit rate 1.4% among 330,000; AID 463195;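 active = inhibition of 40% or more at the single tested concentration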;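 note: wild-type TIM10 isogenic control strain grown at permissive 25 °C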
# tim10-1 inh = growth inhibitors of tim10-1 mutant yeast. S. cerevisiae tim10-1 ts strain growth, BacTiter-Glo, 24 h. inhibition, % at 20 µM. hit rate 2.2% among 330,000. AID 463190;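 active = inhibition of at least 40%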;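 note: mutant grown at 25 °C; 0% = DMSO wells with yeast and 100% = wells holding no yeast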
# tim10-1 confirm = confirmation of tim10-1 mutant yeast growth inhibitors | hit rate 56% among 7,400 | inhibition, % at 20 µM | shares compounds with tim10-1 inh | AID 463213 | S. cerevisiae tim10-1 ts strain growth, BacTiter-Glo, 24 h;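 active = inhibition of yeast growth at or above a set limit in either of two repeat tests at 20 µM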;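 note: tim10-1 mutant grown at permissive 25 °C to find synthetic lethal compounds; 0% = DMSO yeast wells and 100% = medium wells without yeast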
# * marks the source's active call; other numbers are inactive results; · = no result shown. Only some compounds are listed: those with a hit (about 4.6% of all), similar ones and a draw of the others.
SMILES,NALP3 yeast inh,tim23-1 inh,SKKanGAS inh,TIM10 inh,tim10-1 inh,tim10-1 confirm
Cc1cc(=O)oc2cc(OCc3ccc(C(=O)N4CCN(c5ccccc5)CC4)cc3)ccc12,22.8,18.2,24.0,7.4,43.2*,13.4
COc1ccccc1NC(=O)Cn1c(CCC(=O)O)ccc1-c1ccc(C)cc1,28.4,-3.1,1.3,9.7,4.5,·
CN1CCN(C(=O)CCN2C(=O)/C(=C/c3ccc(F)cc3)SC2=S)CC1,2.1,30.3,-0.8,3.1,30.3,·
O=C(C1CC1)N1CCc2cc(Br)cc(S(=O)(=O)N3CCN(c4ccccn4)CC3)c21,20.4,28.2,3.1,10.4,43.8*,36.6*
Fc1ccccc1-c1nc(-c2ccc(Cl)cc2)no1,14.5,2.0,-1.9,16.9,4.5,·
O=C(c1cn(-c2ccccc2)nc1-c1ccc(Cl)s1)N1CCOCC1,9.0,24.9,-3.0,20.7,43.7*,25.2
Cc1ccc(C(=O)Nc2cccc(N3C(=O)C4CCC(C)CC4C3=O)c2)cc1 (configuration not stated),-7.8,17.9,1.4,19.5,13.9,·
COC(=O)C1=C(C(=O)OC)[C@@H]2N(Cc3ccccc3)c3ccccc3[C@@]23C[C@@H](C(=O)OC)N(C(=O)c2cccs2)C3=N1,15.2,41.6,2.7,17.8,42.4*,29.6
Cc1ccc(C(=O)/C=C/c2ccc(F)cc2)o1,2.0,18.2,2.9,12.0,11.6,·
C=CCOn1c(=O)c(-c2ccc(OCC)cc2)[n+]([O-])c2ccccc21,29.0,44.0,-0.4,23.3,33.3,·
CCOC(=O)c1c(N)sc2c(OC)c(Br)ccc12,34.4,39.0,3.5,32.0,58.3*,45.4*
CN(C)S(=O)(=O)c1cccc(NC(=O)COc2ccccc2C(=O)NCc2ccccc2)c1,9.0,7.5,·,8.2,-4.4,·
CCN(CC)S(=O)(=O)c1ccc(C(=O)NC2=C(C(=O)OC)SCC2)cc1,-20.5,25.6,-5.2,23.4,41.8*,31.2
O=[N+]([O-])c1ccc(/C=C/c2ccc3cccc([N+](=O)[O-])c3n2)cc1,13.7,26.2,-0.6,14.3,45.3*,24.9
O=S(=O)(c1cccc(COc2c(Cl)cccc2Cl)c1)N1CCOCC1,17.3,29.6,-1.5,-0.4,40.2*,14.8
O=C1c2ccccc2S(=O)(=O)N1CC(O)Cn1ccc2ccccc21 (configuration not stated),20.7,45.2,0.7,22.8,41.8*,20.1
O=C(Cc1c(Cl)cccc1Cl)OCC(=O)N1CCOCC1,6.1,-2.9,·,-9.3,-1.6,·
O=C(CN(C1CCCCC1)S(=O)(=O)c1ccc(F)cc1)NCCCO,9.5,22.2,-6.9,10.5,2.5,·
CN(C)S(=O)(=O)Oc1ccsc1C(=O)Nc1ccc(Cl)c(Cl)c1,26.3,26.2,7.0,28.3,44.3*,36.5*
COc1ccc(/C=C(/C(=O)Nc2ccccc2C(=O)NC(C)C)c2ccccc2)cc1,18.9,2.3,39.4,32.9,35.3,·
O=C(COc1cccc2ccccc12)NNC(=O)c1cccs1,13.4,18.5,-5.8,4.6,5.5,·
Cc1cc(C)c(S(=O)(=O)N2CCN(C(=O)C3COc4ccccc4O3)CC2)c(C)c1 (configuration not stated),18.3,44.5,·,20.9,40.0*,28.1
Cc1ccc2nc3n(c(=O)c2c1)-c1ccccc1C(=O)NC3Cc1ccc(O)cc1 (configuration not stated),24.8,-0.2,·,-4.9,-11.5,·
O=C1CC(Sc2nnc(-c3ccccc3O)o2)C(=O)N1c1ccccc1 (configuration not stated),17.0,38.4,6.6,35.0,26.0,·
Nc1c(-c2ccc(Cl)cc2)cnn1-c1cc(C(F)(F)F)cc(C(F)(F)F)c1,1.1,-1.4,-2.0,-4.7,-5.3,·
SMILES,NALP3 yeast inh,tim23-1 inh,SKKanGAS inh,TIM10 inh,tim10-1 inh,tim10-1 confirm
O=C(CSc1nc2ccccc2c(=O)n1-c1ccc(F)cc1)NC1CCS(=O)(=O)C1 (configuration not stated),23.4,9.3,·,-2.8,10.9,·
Cc1cc(Cl)c2oc(C(=O)N(C)CCc3cnn(C)c3)c(C)c2c1,10.6,19.5,-3.3,-8.1,25.1,·
COc1ccc(C(=O)Nc2ccccc2C(=O)Nc2cccc(C)n2)cc1,20.5,31.2,-0.8,25.0,29.0,·
NNC(=O)CSc1c(-c2ccccc2)c2cc(Cl)ccc2[nH]c1=O,19.9,16.1,1.1,1.4,15.9,·
N#Cc1ccccc1S(=O)(=O)N1CCN(C(=O)C2CCC2)CC1,18.0,-2.0,-12.1,-1.8,96.6*,3.7
COC(=O)COc1ccc(-c2nccc(-c3ccccn3)n2)cc1,21.1,18.7,-6.9,29.7,43.4*,31.2*
Cc1ccc(S(=O)(=O)N/N=C\c2cc([N+](=O)[O-])ccc2Cl)cc1,10.1,37.3,4.6,21.9,46.1*,32.2*
CC(C)(C)c1ccc(/C=C/C(=O)N2CCN(c3ncccn3)CC2)cc1,21.5,34.3,9.5,28.7,42.6*,35.0*
CCN1CCN(C(=O)c2cc3cc4cc(OC)ccc4nc3s2)CC1,15.6,5.3,1.5,-6.0,6.2,·
Clc1ccccc1-c1nnc2sc(-c3ccc(Br)o3)nn12,8.3,37.3,-5.6,24.9,40.2*,29.8*
O=C1/C(=C/c2cccnc2)SC(=S)N1c1ccc(F)cc1,23.9,19.5,-4.8,15.4,15.9,·
CC(c1ccccc1)N1C(=O)OC(C)(C)C1(C)O (configuration not stated),-14.0,15.0,·,-1.0,15.8,·
CCC[C@@H](CNC)NC[C@H](Cc1ccccc1)NCCCCc1ccccc1,24.0,-17.4,7.8,12.6,-20.7,·
Cc1ccc(OC(C)C(=O)N=Nc2c(O)[nH]c3ccc([N+](=O)[O-])cc23)cc1 (configuration not stated),-1.5,-1.5,5.6,19.0,43.8*,14.7
Cc1cc(C)cc(C(=O)NCC(=O)OCC(=O)NC2CC2)c1,0.3,-4.7,·,-13.1,-4.5,·
CC(NC(=O)Nc1cccc([N+](=O)[O-])c1)(C(F)(F)F)C(F)(F)F,14.9,40.4,-9.5,22.3,41.6*,33.5*
COc1ccc(C2CC(C(F)(F)F)n3nc(C(=O)NCCCn4ccnc4)cc3N2)cc1OC (configuration not stated),5.8,-4.8,2.5,4.3,8.5,·
CCOc1ccccc1C(=O)Nc1cc(OC)ccc1OC,29.3,42.1,-6.5,39.5,43.1*,37.2*
CC(C)NC(=O)c1cc(-c2ccco2)nn1-c1ccc(Cl)cc1,3.8,37.1,0.2,-0.6,43.7*,22.5
O=C(Nc1ccccc1)Nc1cccc(C(F)(F)F)c1,23.0,11.7,2.3,13.1,5.9,·
COc1ccc(Nc2ccccc2N)cc1,39.1,36.0,25.9,26.5,47.2*,24.1
CCOC(=O)C1CCN(C(=O)C(=O)Nc2ccc3nc4n(c(=O)c3c2)CCCCC4)CC1,5.4,9.1,-3.7,-4.1,-8.5,·
Cc1ccc(S(=O)(=O)N2CCOCC2)cc1NC(=O)CN1C(=O)NC(C)(c2ccc(Cl)cc2Cl)C1=O (configuration not stated),4.5,-2.1,·,11.5,-12.1,·
CCOc1ccccc1N1CCN(C(=O)c2cn(CC3CCCCC3)nn2)CC1,-2.7,23.6,-3.2,15.6,26.1,·
CCCCNc1c(-c2ccc(-c3cccc(Cl)c3)cc2)nc2ccccn12,28.9,41.0,43.2,19.5,28.5,·

# From PubChem BioAssay
